Compound activity from PubChem.
The list is not random: actives were taken first. Their share in the collection is about 4.8%.
USP1-UAF1 inh: inhibitors of human USP1/UAF1 deubiquitinase; recombinant USP1/UAF1, Ub-Rhodamine cleavage fluorescence; Potency, µM (top dose mostly 57.1 µM), for the others: at the highest dose activity change, negative = inhibition, hits mostly inhibitors; 390,000 tested, 0.23% active; AID 743255; also: potency is read from the fitted curve at half-maximal effect; % is scaled to controls: 0 for no effect and ±100 for the full control effect; nearly all actives have a fitted effect of over 60% in size
Target sequence (O94782 whole entry, looked up): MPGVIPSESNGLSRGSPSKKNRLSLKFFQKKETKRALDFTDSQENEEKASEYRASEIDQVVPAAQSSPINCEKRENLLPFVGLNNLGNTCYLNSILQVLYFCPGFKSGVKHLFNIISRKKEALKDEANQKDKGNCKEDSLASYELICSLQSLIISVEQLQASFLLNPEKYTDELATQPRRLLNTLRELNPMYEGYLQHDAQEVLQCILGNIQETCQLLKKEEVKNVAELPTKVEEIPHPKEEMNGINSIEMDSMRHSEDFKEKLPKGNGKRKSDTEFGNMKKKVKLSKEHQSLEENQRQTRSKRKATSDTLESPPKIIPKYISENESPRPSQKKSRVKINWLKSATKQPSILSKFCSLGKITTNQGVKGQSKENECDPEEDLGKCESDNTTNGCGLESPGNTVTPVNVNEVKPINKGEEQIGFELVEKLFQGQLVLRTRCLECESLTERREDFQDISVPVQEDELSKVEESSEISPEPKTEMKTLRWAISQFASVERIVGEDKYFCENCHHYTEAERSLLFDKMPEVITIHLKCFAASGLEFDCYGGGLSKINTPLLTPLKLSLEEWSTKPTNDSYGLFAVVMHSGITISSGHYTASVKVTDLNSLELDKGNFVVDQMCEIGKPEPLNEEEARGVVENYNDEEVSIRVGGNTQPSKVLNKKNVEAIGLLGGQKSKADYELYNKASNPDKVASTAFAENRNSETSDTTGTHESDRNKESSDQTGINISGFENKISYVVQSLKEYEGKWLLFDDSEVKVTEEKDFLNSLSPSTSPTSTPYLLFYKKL
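1 nM enzyme complex + cpd, 15 min RT; start with Ub-Rho 150nM final; kinetic fluorescence ex 480/em 540, 6 reads q60 s. Buffer 50mM HEPES pH 7.8, 0.5mM EDTA, 0.1 mg/ml BSA, 1mM TCEP, 0.01% Tween-20.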
ATXN2 expr inh: ATXN2 expression inhibition; HEK-293 ATXN2-luciferase reporter, luminescence, 24 h; Potency, µM (highest dose often 57 µM), without a hit: at the top dose activity change, negative = inhibition, usual class: inhibitors; 360,000 tested, 0.72% active; also: potency is read from the fitted curve at half-maximal effect; % is scaled to controls: 0 for no effect and ±100 for the full control effect; nearly all actives have a fitted effect of over 55% in size
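qHTS (up to 57 uM final) was run with 24 h compound exposure of reporter cells at 37 °C. Each well was multiplexed: SteadyGlo luminescence measured ATXN2-luciferase expression after a fluorogenic Gly-Phe-AFC viability readout (25 uM final).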
ATXN viability: viability counter-screen for ATXN expression inhibitors | S2 cells (HEK-293 line with an ATXN2-luciferase reporter) viability, CellTiter-Fluor protease fluorescence, 24 h | Potency, µM (top dose mostly 56.7 µM), hits mostly cytotoxic | 400,000 tested, 0.49% active; also: potency is read from the fitted curve at half-maximal effect; nearly all actives have a fitted effect of over 40% in size
IL1B secr inh: inflammasome signaling inhibition, IL-1 beta readout; THP-1 LPS/ATP IL-1B secretion, AlphaLISA, 16 h; hits give low values; 360,000 tested, 4.7% active; activity change, % at 57.5 µM; in the data active = activity change below about -50%; inconclusive = mostly about -30% to -49%; also: % is scaled to controls: 0 for no effect and ±100 for the full control effect
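Secreted IL-1B measured by AlphaLISA bead assay after 16 h compound exposure of THP-1 cells; compounds (final up to 57.5 uM) added 1 h before LPS (250 ng/mL) and ATP (1.25 mM) stimulation; lower signal means less secretion.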
USP2a block: blocks human ubiquitin-specific protease USP2a | 330,000 tested, 0.01% active | USP2 core, Ub-CHOP2 coupled fluorogenic reporter, 485/531 | Potency, µM (titrated, usually from 38.3 µM), without a hit: at the highest dose activity change, negative = inhibition, usual class: inhibitors;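 also: potency is read from the fitted curve at half-maximal effect; plate controls were DMSO wells for no effect and full inhibition by NEM control for full effect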
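Cell-free coupled assay: 10nM USP2 core preincubated 30min RT with compound in Tris-HCl pH 8.0/CaCl2/CHAPS buffer, then 25nM Ub-CHOP2 and 25nM reporter substrate; fluorescence (Ex 485/Em 531) read after 60min RT, normalized to NEM inhibition, concentration-response curves fitted.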
* = called active by the depositor; i = inactive; ? = inconclusive; . = not tested or not shown; [ ] = dose if it differs, or a comment. Unless noted, calls follow the shape of the dose curve; as a rule, active = well fitted curve in the direction sought with a large enough effect; inconclusive = small, poorly fitted or top-dose-only effect, or another doubt; inactive = no such curve, though single readings can be large; an effect the other way counts as inactive or inconclusive.

SMILES	USP1-UAF1 inh	ATXN2 expr inh	ATXN viability	IL1B secr inh	USP2a block
N#C/C(=C/c1ccc(-c2ccccc2[N+](=O)[O-])o1)C(N)=O	-14.3%	-26.4%	i	-8.7	3.7%
Cc1cc[n+](Cc2ccccc2)c(N)c1	-8.1%	5.8%	i	11.0	-0.3%
CN1CCN(C2CN(Cc3cn(Cc4ccc(F)cc4)nn3)S(=O)(=O)C2)CC1 (stereo not given)	.	1.7%	i	-64.6*	.
O=C(O)c1ccc(CN2C(=O)c3cccc4c([N+](=O)[O-])ccc(c34)C2=O)cc1	-25.8%	?	.	-99.5*	10.9%
O=C(/C=C/c1cccnc1)c1ccc(O)cc1	-26.0%	35.0%	i	-97.9*	1.3%
COc1ccc2c(-c3ccccc3)cc(SCC(=O)NC3CCS(=O)(=O)C3)nc2c1 (stereo not given)	-4.7%	-29.0%	i	-82.2*	-2.2%
COc1ccc(C[C@H]2CN3C(=NC[C@@H]3C(C)C)N2C[C@H](C)NC(=O)c2ccc(C)c(Br)c2)cc1	-33.8%	?	17.8µM*	-57.1*	-1.0%
Cc1cc(Cl)ccc1OCCCC(=O)N1CCCCC1	-12.3%	6.3%	i	-29.2	-4.3%
N=c1n(CC(=O)c2ccc(Br)cc2)c2ccccc2n1Cc1ccccc1	-28.4%	?	.	-101.1*	6.6%
CC(C)N1C(=O)/C(=C\c2nc3ccccc3c(=O)n2-c2ccccc2)c2ccccc21	-17.5%	?	?	-106.3*	-2.3%
Cc1cc(C)nc(NC(=O)/C=C/c2ccccc2Cl)c1	-18.3%	80.2%	i	?	0.9%
COc1ccc(C2=NS(=O)(=O)N(C)C(C(=O)Nc3ccc(C(C)=O)cc3)=C2)cc1OC	?	?	?	-96.7*	-1.8%
O=C(O)c1cccc(N/N=C(\N=Nc2ccccc2)c2ccccc2)c1	-13.1%	?	?	-17.3	3.9%
CCc1ccc(NCc2cc3cc4c(cc3n(CC(=O)Nc3ccc(C)cc3)c2=O)OCO4)cc1	?	13.1%	i	.	.
CN1CCN(c2ccc(NC(=O)COc3ccccc3Cl)cc2)CC1	-8.3%	-7.0%	i	?	-0.1%
OCCN(CCO)CC(O)COc1ccc(Br)cc1 (stereo not given)	-25.3%	.	?	-4.7	-2.2%
O=C(CSc1ccc(Cl)cc1)N1CCN(c2ccc([N+](=O)[O-])cc2Cl)CC1	-1.9%	?	i	-62.0*	-0.8%
N[C@@H](CSSC[C@H](N)C(=O)O)C(=O)O	.	16.8%[0.709 µM]	i[0.575 µM]	.	.
Cc1ccc(C(=O)c2coc3ccc(O)c(CN4CCN(C)CC4)c23)cc1	-8.1%	-19.5%	?	-54.5*	1.3%
CC(C)Oc1ccc(CN2CCCC(CO)(Cc3ccccc3)C2)cc1CO (stereo not given)	-7.2%	-0.3%	i	-53.7*	-4.6%
COc1ccc(C(=O)NC2(C(F)(F)F)NC(=O)N(CCCc3ccccc3)C2=O)cc1OC (stereo not given)	0.2%	-8.9%	i	-67.8*	2.0%
Clc1ccccc1CSc1nc2ccncc2[nH]1	-20.0%	54.0%	i	8.3	-0.1%
Cc1ccc(NC(=S)NCCc2ccccc2)c(C)c1	-9.7%	18.7%	i	-22.8	-0.4%
O=C(CCCN1C(=O)/C(=C\c2ccccc2)SC1=S)Nc1cccc(C(=O)O)c1	-24.3%	13.5%	i	-1.7	-4.8%
N#CC1=C(c2ccccc2)/C(=C/c2ccccc2)OC1=O	-23.4%	?	.	-104.4*	3.8%
O=C(c1cccc(F)c1F)N1CCOc2ccc(CN3CCC(Oc4cccnc4)CC3)cc2C1	.	.	i	.	.
CN(C)c1ccc(N/C=C/C(=O)C(C)(C)C)cc1	-18.0%	56.2%	i	-97.5*	-0.3%
Cc1cc(NC(=O)Nc2cccc([N+](=O)[O-])c2)no1	-20.4%	4.4%	i	-5.7	0.2%
